# Laboratory results published in PubChem BioAssay (NCATS).
# The source made the active and inactive calls. Calls come from the whole dose curve; as a rule, active = well fitted curve in the direction sought with a large enough effect; inconclusive = small, poorly fitted or top-dose-only effect, or another doubt; inactive = no such curve, though single readings can be large or run the other way.
# Molecular target: Galactokinase (Homo sapiens) (UniProt P51570)
# Assay: qHTS Validation Assay for Inhibitors of Human Galactokinase (GALK) (AID 493189); note: 0% is about no effect
# Settings: purified human GALK enzyme activity, qHTS 7-point titration; series mostly up to 57.5 µM; activity change, negative = inhibition: at the top concentration
# How it was run: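 GALK (5 nM) with 35 uM ATP and 100 uM galactose in HEPES pH8.0, MgCl2, NaCl, DTT, BSA; 1 h at room temperature. Residual ATP read by Kinase-Glo Plus luminescence after 10 min.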
# Sequence of Galactokinase (Homo sapiens) (P51570 whole entry, looked up): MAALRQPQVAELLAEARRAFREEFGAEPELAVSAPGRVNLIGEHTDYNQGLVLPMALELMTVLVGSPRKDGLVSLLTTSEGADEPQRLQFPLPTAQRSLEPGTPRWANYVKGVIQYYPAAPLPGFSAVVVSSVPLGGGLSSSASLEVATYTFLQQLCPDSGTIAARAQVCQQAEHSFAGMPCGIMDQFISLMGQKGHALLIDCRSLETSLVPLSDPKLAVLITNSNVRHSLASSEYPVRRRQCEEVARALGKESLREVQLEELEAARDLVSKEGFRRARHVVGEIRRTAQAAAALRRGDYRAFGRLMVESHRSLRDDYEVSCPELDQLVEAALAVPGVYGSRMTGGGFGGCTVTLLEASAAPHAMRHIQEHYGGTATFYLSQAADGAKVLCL
row,SMILES,"activity change, negative = inhibition"
1,CCCN(CCC)C1CCc2cccc(O)c2C1 (stereo not given),4.59% (inactive)
2,CC(N)Cc1c[nH]c2ccc(OCc3cccs3)cc12 (stereo not given),2.99% (inactive)
3,O=c1c2ccccc2[se]n1-c1ccccc1,4.08% (inactive)
4,CC(C)(C)c1cc(C=C(C#N)C#N)cc(C(C)(C)C)c1O,1.06% (inactive)
5,COc1ccc2c(c1)[C@@]13CCCC[C@H]1[C@@H](C2)NCC3,1.71% (inactive)
6,Cc1c2ccncc2c(C)c2c1[nH]c1ccccc12,2.28% (inactive)
7,NCCc1ccc(S(=O)(=O)F)cc1,1.35% (inactive)
8,C=CCN1CC[C@]23c4c5ccc(O)c4O[C@@H]2/C(=N/N=C2\CC[C@@]4(O)C6Cc7ccc(O)c8c7[C@@]4(CCN6CC=C)[C@@H]2O8)CC[C@@]3(O)C1C5,2.68% (inactive)
9,O=C(O)c1cc[c]([Hg][Cl])cc1,5.11% (inactive)
10,CNc1ccc2oc(C[C@H]3O[C@@]4(CC[C@H]3C)O[C@H]([C@H](C)C(=O)c3ccc[nH]3)[C@H](C)C[C@H]4C)nc2c1C(=O)O,-1.18% (inactive)
11,CN1CC[C@@]2(C)c3cc(O)ccc3N(C)C12 (stereo not given in full),1.08% (inactive)
12,CC(C)NP(=O)(NC(C)C)OP(=O)(NC(C)C)NC(C)C,-1.33% (inactive)
13,CC1OC1P(=O)(O)O (stereo not given),5.25% (inactive)
14,CCN(CC)c1ncnc2c1ncn2[C@@H]1O[C@H](COP(=O)(O)OP(=O)(O)C(Br)(Br)P(=O)(O)O)[C@@H](O)[C@H]1O,-1.29% (inactive)
15,C=CCN1C[C@@H](C)N([C@H](c2ccc(C(=O)N(CC)CC)cc2)c2cccc(OC)c2)C[C@@H]1C,-4.08% (inactive)
16,O=S1(=O)N(CCN2CC=C(c3c[nH]c4cc(F)ccc34)CC2)c2cccc3c2N1CCC3,3.52% (inactive)
17,CCCN(CCC)C1Cc2cc(OC)c(OC)cc2C1,-1.29% (inactive)
18,C[C@]12Cc3cn4c(nc3C=C1CCC1C2CC[C@@]2(C)[C@H]1CC[C@@]2(O)C#N)nc1ccccc14 (stereo not given in full),-15.3% (inactive)

row,SMILES,"activity change, negative = inhibition"
1,COc1ccc2c(c1)/C(=C/c1cnc[nH]1)C(=O)N2,-1.29% (inactive)
2,C[N+]1(C)CCC(OC(=O)C(c2ccccc2)c2ccccc2)CC1,-0.0426% (inactive)
3,C[N+]1(C)C2CCC1CC(OC(=O)c1c[nH]c3ccccc13)C2 (stereo not given),-3.05% (inactive)
4,O=[N+]([O-])c1cc(O)c(O)c([N+](=O)[O-])c1,4.3% (inactive)
5,CCn1cnc2c(Nc3cccc(Cl)c3)nc(N[C@@H]3CCCC[C@@H]3N)nc21,3.42% (inactive)
6,c1ccc2c(c1)[I+]c1ccccc1-2,-3.19% (inactive)
7,CN(N=O)c1ccc(O)c(O)c1,-0.416% (inactive)
8,CN1C2CCC1CC(OC(c1ccccc1)c1ccc(Cl)cc1)C2 (stereo not given),5.92% (inactive)
9,COc1ccc2c(c1OC)C(=O)OC2C1c2cc3c(cc2CCN1C)OCO3 (stereo not given),-0.764% (inactive)
10,CCCN(CCC)CCc1c[nH]c2ccc(C(N)=O)cc12,3.94% (inactive)
11,CNC(=O)OCC[N+](C)(C)C,-3.52% (inactive)
12,O=P(O)(O)C(Cl)(Cl)P(=O)(O)O,-0.733% (inactive)
13,CCCn1c(C)c(C(=O)c2ccc3ccccc3c2)c2ccccc21,-0.0916% (inactive)
14,CC(=O)c1c(O)c(C)c(O)c(Cc2c(O)c3c(c(C(=O)/C=C/c4ccccc4)c2O)OC(C)(C)C=C3)c1O,-13% (inactive)
15,CCCN1CC[C@@H]2c3cc(O)ccc3CC[C@@H]21,3.08% (inactive)
16,CN(N=O)c1cc(O)ccc1O,1.47% (inactive)
17,CC(C)CC(NP(=O)(O)O[C@@H]1O[C@@H](C)[C@H](O)[C@@H](O)[C@H]1O)C(=O)NC(Cc1c[nH]c2ccccc12)C(=O)O (stereo not given in full),-0.96% (inactive)
